Screen size: about 350,000 compounds; about 1,300 (0.37%) were called active. Cut-off read from the data, not from the text of the source: active = response mostly above about 7.3% (no sharp cut-off); inactive = mostly below about 5.4%. Shown is part of a subset that was picked to be rich in actives.

The test can be described thus: yeast vacuolar ATPase proton transport modulators – pHLuorin cytosolic pH fluorescence, primary screen (AID 504577). Conditions: S. cerevisiae, at 10 µM, hits give high values.
As to `CC(=O)Nc1ccc(C(=O)C(Cc2ccccc2)N(C)C)cc1` (stereo not given), the response is 8.72% (active).

Consider `O=C1NC(=O)N(c2ccccc2)C(=O)/C1=C/c1ccc([N+](=O)[O-])s1`, for which the response is 102% (active).

Turning to `O=c1[nH]c(CN2CC=C(c3ccccc3)CC2)nc2scc(-c3cccs3)c12`, the response was -2.27% (inactive).

For `CNC(=O)N(C)c1nnc(C(C)(C)C)s1`, the response is 2.46% (inactive).

For the compound `CCCC(C)n1[nH]c(=O)c2c1NC(=O)CSC2c1ccc(OC)c(OC)c1` (stereo not given), the response was 1.43% (inactive).

As for `CC(=O)N(C1=NCCCS1)c1ccccc1F`, the response is 0.19% (inactive).

With `CCOC(=O)C(O)(c1ccc(N=Cc2ccccc2O)c(C)c1)C(F)(F)F` (stereo not given), the response is -2.77% (inactive).

For `COc1ccc(N2C(=O)/C(=C/c3ccco3)C(=O)NC2=S)cc1`, the response was 8.65% (inactive).

As for `O=C(COC(=O)Cc1ccccc1)Nc1ccc(F)cc1`, the response was -1.24% (inactive).

Take `COc1cccc(N2C(=O)NC(=O)/C(=C\c3ccc([N+](=O)[O-])s3)C2=O)c1`: the response was 125% (active).

On to `N=c1ccccn1Cc1ccccc1`, for which the response is -1.95% (inactive).

In the case of `CC12CCC(O)CC1CCC1C2CCC2(C)C(C(=O)CC(O)C(F)(F)F)CCC12` (stereo not given), the response was 5.09% (inactive).

Regarding `COc1ccc(Br)cc1CNCCc1cccc(Cl)c1`, the response was 1.48% (inactive).

In the case of `Cc1c(C(=O)O)cccc1-n1c(C)cc(/C=C2\C(=O)NC(=O)N(c3ccc4c(c3)OCO4)C2=O)c1C`, the response was -0.49% (inactive).

Take `CCN(CC)C(=O)c1ccc(NC(=O)c2sccc2-c2ccccc2)cc1`: the response is -3.45% (inactive).

As to `Cc1nc2nc(C)c(CCC(=O)N3CCC4(CC3)OCCO4)c(C)n2n1`, the response was -4.03% (inactive).

On to `Cc1ccccc1N1C(=O)NC(=O)/C(=C\c2cc(C)n(C)c2C)C1=O`, for which the response is 13.8% (active).

Turning to `CN1CCC[C@@H]1CCO[C@](C)(c1ccccc1)c1ccc(Cl)cc1`, the response is -5.35% (inactive).

Consider `Cc1ccc(-n2c(C)cc(/C=C3\C(=O)NC(=O)N(C)C3=O)c2C)cc1C`, for which the response is -0.72% (inactive).

Regarding `O=C1NC(=O)N(c2ccc(F)cc2)C(=O)/C1=C/c1ccc2c(c1)CCCN2Cc1ccccc1`, the response is 1.07% (inactive).

Values taken from PubChem BioAssay AID504577 (NMMLSC, 2011).
